Bioassay records deposited in PubChem by several laboratories.
This excerpt belongs to a sample that is enriched for hits.
GluA2 TARP mod = modulators of AMPA receptor GluA2-stargazin complexes; HEK293 GluA2+stargazin, membrane potential dye (FDSS), glutamate EC50; hits were called plate by plate, in both directions; calls only at 30 µM; actives 3.5% (n = 40,000);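 active means any of four per-well response measures lying three or more SD from its plate-wide compound average, in either direction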
GIRK2 activator = Activators of human GIRK2-containing channels | P48051 | 34,000 tested, under 10 active | HEK293 GIRK2/NPY4 cells, thallium flux fluorescence | activation (% efficacy), % for hits at 37.5 µM;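 active means primary screen hit, no activity in plain HEK293 cells, and in GIRK2-only cells above 5% efficacy rising with concentration; inactive means the rest, including fluorescent compounds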;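 further: efficacy is normalized control-subtracted fluorescence 15 s after thallium addition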
Target sequence (P48051 whole entry, looked up): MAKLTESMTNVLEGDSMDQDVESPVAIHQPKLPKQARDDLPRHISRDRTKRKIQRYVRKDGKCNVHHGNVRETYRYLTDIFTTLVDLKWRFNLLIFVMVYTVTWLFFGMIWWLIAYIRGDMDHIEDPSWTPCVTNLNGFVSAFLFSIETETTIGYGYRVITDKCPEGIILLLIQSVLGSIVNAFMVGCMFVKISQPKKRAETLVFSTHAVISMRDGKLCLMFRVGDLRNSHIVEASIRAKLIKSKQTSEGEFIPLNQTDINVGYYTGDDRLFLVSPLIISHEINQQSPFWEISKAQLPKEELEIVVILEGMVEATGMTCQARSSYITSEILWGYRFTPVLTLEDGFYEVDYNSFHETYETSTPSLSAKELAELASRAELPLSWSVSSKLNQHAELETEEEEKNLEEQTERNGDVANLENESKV
The depositor's hits bear a star.

For COc1ccc(CCNC(=O)NCC(C)(O)c2ccc3c(c2)OCO3)cc1 (centres undefined) the results were GluA2 TARP mod inactive and GIRK2 activator inactive.
`Cc1cccc2sc(N(CCN3CCOCC3)C(=O)c3cccc([N+](=O)[O-])c3)nc12` gave GluA2 TARP mod inactive and GIRK2 activator inactive.
For Cc1cc(C)cc(N2CC(C)Cn3c2nc2c3c(=O)n(CC(N)=O)c(=O)n2C)c1 (centres undefined) the results were GluA2 TARP mod inactive.
Screening Cc1cc(C(=O)N2CC(C(=O)NCC(F)(F)F)C2)no1 returned GluA2 TARP mod inactive and GIRK2 activator inactive.
CCCCOc1ccc(C(=O)N2CCC3(CC2)C(=O)N(C)C(=O)N3C)cc1 was read as GluA2 TARP mod inactive and GIRK2 activator inactive.
O=C(NCCN1CCOCC1)C(=O)Nc1ccc(F)c([N+](=O)[O-])c1 was read as GluA2 TARP mod inactive and GIRK2 activator inactive.
Screening COCCn1c(C(=O)Nc2ccccc2)cc2c(=O)n(C)c(=O)n(C)c21 returned GluA2 TARP mod inactive and GIRK2 activator inactive.
Screening CC(CCc1ccccc1)NC(=O)Cc1csc(Nc2ccccc2)n1 (centres undefined) returned GluA2 TARP mod active and GIRK2 activator inactive.
Screening COC(=O)CN1C(=O)C(=O)c2cc(Br)ccc21 returned GluA2 TARP mod inactive.
`CSc1ccccc1CN1CCC(CNC(=O)/C=C/c2ccc3c(c2)OCO3)CC1` gave GluA2 TARP mod inactive and GIRK2 activator inactive.
`COc1cc(-c2c(NC(=O)c3ccco3)sc3ccccc3c2=O)cc(OC)c1OC` gave GluA2 TARP mod active and GIRK2 activator inactive.
Screening Cn1c(=O)c2cc(C(=O)NCCCN3CCOCC3)sc2n(C)c1=O returned GluA2 TARP mod active and GIRK2 activator inactive.
`CN1CCN(C(CNC(=O)COc2ccccc2F)c2ccsc2)CC1` (centres undefined) gave GluA2 TARP mod inactive and GIRK2 activator inactive.
`CCCNC(=O)CCCCn1c(=O)c2ccccc2n(CC(=O)NCc2ccc(F)cc2)c1=O` gave GluA2 TARP mod active and GIRK2 activator inactive.
For COc1ccc(S(=O)(=O)NCCOc2ccc(-c3ccc(F)cc3)nn2)cc1 the results were GluA2 TARP mod inactive and GIRK2 activator inactive.
CN(C)S(=O)(=O)c1ccc(C(=O)Nc2nn(C)c3c2C(c2ccco2)CC(=O)N3)cc1 (centres undefined) was read as GluA2 TARP mod inactive and GIRK2 activator inactive.
COc1ccc(F)cc1S(=O)(=O)NCC1COC2(CCCCC2)O1 (centres undefined) was read as GluA2 TARP mod inactive and GIRK2 activator inactive.
`COc1ccc(NC(=O)NCC(c2ccccc2Cl)N(C)C)cc1OC` (centres undefined) gave GluA2 TARP mod active and GIRK2 activator inactive.
Screening O=C(CCCS(=O)(=O)c1ccc(Cl)cc1)Nc1nc2ccc([N+](=O)[O-])cc2s1 returned GluA2 TARP mod inactive.
CCNc1nc2c(c(=O)n(C)c(=O)n2C)n1CCCOc1ccccc1 was read as GluA2 TARP mod inactive and GIRK2 activator inactive.
Screening NC(=O)CSc1nc(-c2ccccc2)c(NC(=O)c2ccccc2Cl)s1 returned GluA2 TARP mod inactive and GIRK2 activator inactive.
For Cc1nc(NCCNC(=O)c2ncccn2)cc(N2CCOCC2)n1 the results were GluA2 TARP mod active and GIRK2 activator inactive.
`Cc1cc(C)c2c(n1)nn1c(NCCc3ccccc3)cc(C)nc21` gave GluA2 TARP mod inactive and GIRK2 activator inactive.
`O=C(C1COCC(=O)N1Cc1ccccc1)N1CCN(c2cccc(Cl)c2)CC1` (centres undefined) gave GluA2 TARP mod active and GIRK2 activator inactive.
For O=C(C1=COCCO1)N(CCN1CCOCC1)c1nc2c(F)cccc2s1 the results were GluA2 TARP mod active and GIRK2 activator inactive.
Screening CN(C)CCCNC(=O)C(=O)Nc1c2c(nn1-c1cccc(Cl)c1)CSC2 returned GluA2 TARP mod inactive and GIRK2 activator inactive.
Screening O=C1S/C(=C\c2ccc([N+](=O)[O-])cc2)C(=O)N1c1ccc(F)cc1 returned GluA2 TARP mod inactive and GIRK2 activator inactive.
`O=C(Nc1nc(-c2ccncc2)cs1)C1CCCN(S(=O)(=O)c2cccs2)C1` (centres undefined) gave GluA2 TARP mod inactive.
`Cc1cccc2sc(NC(=O)c3ccc(=O)n(Cc4ccc(Cl)cc4)c3)nc12` gave GluA2 TARP mod inactive and GIRK2 activator inactive.
Screening O=C(COc1ccc(C(=O)c2ccccc2)cc1)NCCn1nc(-c2cccs2)ccc1=O returned GluA2 TARP mod inactive and GIRK2 activator inactive.
For CC(c1ccccc1)n1c(N2CCCCC2)nc2c1c(=O)n(C)c(=O)n2C (centres undefined) the results were GluA2 TARP mod active and GIRK2 activator inactive.
For Cc1ccc(C2=CC(c3ccc(Cl)cc3)n3nc(N4C(=O)CCC4=O)nc3N2)cc1 (centres undefined) the results were GluA2 TARP mod active.
Cn1c(O)c(N=Nc2nc3c(c(=O)n(Cc4ccccc4)c(=O)n3C)n2C)c(=O)n(C)c1=O was read as GluA2 TARP mod active.
For O=C(Nc1ccccc1)Nc1ccc2c(c1)N(C(=O)c1ccccc1)CCC2 the results were GIRK2 activator inactive.
Screening O=C(CCCS(=O)(=O)c1ccc(Cl)cc1)Nc1ccccc1Oc1ccccc1 returned GluA2 TARP mod inactive.
For CCOC(=O)c1csc(NC(=O)c2cc3ccccc3o2)n1 the results were GluA2 TARP mod active.
For Cc1[nH]c(=O)nc(SCC(=O)NC2CCCC2)c1C#N the results were GluA2 TARP mod inactive and GIRK2 activator inactive.
`COCCNC(=O)Cn1nc2c(c1NC(=O)C1(c3ccc(Cl)cc3)CCCC1)CSC2` gave GluA2 TARP mod active and GIRK2 activator inactive.
Screening CCc1cc(=O)oc2cc(OC(=O)c3cc(OC)c(OC)c(OC)c3)c(Cl)cc12 returned GluA2 TARP mod inactive.
For O=C(Nc1ccc(-n2cnnn2)cc1)c1csc(-c2cnccn2)n1 the results were GluA2 TARP mod inactive and GIRK2 activator inactive.
For CNC(=O)C1Cc2ccccc2N1C(=O)NC1CCCCC1 (centres undefined) the results were GluA2 TARP mod inactive and GIRK2 activator inactive.
Screening COc1cc([N+](=O)[O-])ccc1NC(=O)c1ccc(=O)n(Cc2cccc(Cl)c2)c1 returned GluA2 TARP mod active and GIRK2 activator inactive.
CCn1nc(C(=O)Nc2nnc(-c3ccc(OC)cc3)o2)cc1C was read as GIRK2 activator inactive.
`Cc1ccc2oc(=O)c(S(=O)(=O)c3ccc(F)c(C)c3)cc2c1` gave GluA2 TARP mod inactive.
`C=CCN1CC(c2nc3ccccc3n2Cc2ccc(C(C)C)cc2)CC1=O` (centres undefined) gave GluA2 TARP mod inactive.
For CCOC(=O)Cn1c(-c2ccccc2)cn2c3c(=O)n(C)c(=O)n(C)c3nc12 the results were GluA2 TARP mod inactive.
Cc1ccc(C(=O)Nc2nnc(-c3cc(C)n(C)n3)o2)cc1C was read as GluA2 TARP mod inactive and GIRK2 activator inactive.
`Cc1c(-c2ccc(Cl)cc2)c(=O)oc2ccc(O)cc12` gave GluA2 TARP mod inactive.
